We go through 38 sequences from paper PMC3218832.

In the first assay the target is T1, p52p52 homodimer (Homo sapiens, UniProt Q00653 4-332).
T1 sequence: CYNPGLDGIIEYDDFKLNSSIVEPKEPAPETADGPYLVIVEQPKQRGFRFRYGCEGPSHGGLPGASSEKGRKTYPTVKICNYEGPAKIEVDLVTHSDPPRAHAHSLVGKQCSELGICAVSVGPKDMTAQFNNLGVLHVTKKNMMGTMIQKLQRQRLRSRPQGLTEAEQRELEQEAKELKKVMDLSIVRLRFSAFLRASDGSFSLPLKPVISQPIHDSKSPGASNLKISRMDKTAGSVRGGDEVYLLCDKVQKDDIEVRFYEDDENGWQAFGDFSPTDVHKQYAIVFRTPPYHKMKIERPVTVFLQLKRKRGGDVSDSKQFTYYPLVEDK
The assay can be described thus: protein binding microarray; high values mean tight binding. The following applies: dsDNA, one strand shown.
As for GGAAACCTCCT, the binding signal was -0.526 z-score.

Consider AGATACATCCC, for which the binding signal is -0.47 z-score.

Regarding AGATTACCCCC, the binding signal worked out at 0.936 z-score.

With CGGATCTTCCT, the binding signal was -0.691 z-score.

In the case of CGATGTCTCCT, the binding signal is -0.736 z-score.

On to CGATAGCTCCT, for which the binding signal was -0.796 z-score.

On to CGATTAATCCC, for which the binding signal was -0.0861 z-score.

Turning to AGGATGTTCCC, the binding signal is -0.143 z-score.

Regarding AGGATCACCCT, the binding signal is -0.277 z-score.

GGGAATCTCCT had a binding signal of 1.08 z-score.

With CGAGTCTTCCC, the binding signal was -0.302 z-score.

On to AGAATGCTCCC, for which the binding signal is -0.418 z-score.

Regarding GGAGAAGTCCT, the binding signal is -0.506 z-score.

As for AAATTGCTCCT, the binding signal was -0.602 z-score.

AAAGGTCCCCT: the binding signal is 0.848 z-score.

Turning to CGGAATCCCCT, the binding signal came out at 2.39 z-score.

AAAGTTACCCT returned a binding signal of 0.376 z-score.

For CAGAACCTCCT, the binding signal is -0.791 z-score.

With GAGTTGTTCCC, the binding signal is -0.231 z-score.

As to AAGAAAGCCCT, the binding signal was -0.426 z-score.

For GAGAGATTCCC, the binding signal stood at 0.325 z-score.

GAATTTGTCCC came in with a binding signal of 0.9 z-score.

CGGAAATTCCC: the binding signal was found to be 2.53 z-score.

With GAATATATCCC, the binding signal was -0.107 z-score.

With GAAGTCTTCCC, the binding signal was -0.37 z-score.

Regarding AGGTTCGCCCT, the binding signal was -0.726 z-score.

GAAAAAACCCC gave a binding signal of 2.74 z-score.

In turn, CGGGTATCCCC gave a binding signal of 2.48 z-score.

AGAGTGTCCCT returned a binding signal of 0.823 z-score.

On to GGGTACCTCCC, for which the binding signal turned out to be 1.06 z-score.

In turn, GAAAACCCCCT registered a binding signal of 2.75 z-score.

CGGGGCATCCT registered a binding signal of 0.516 z-score.

For GAGATTGCCCC, the binding signal amounted to 0.0909 z-score.

CGGAACACCCT: the binding signal was -0.238 z-score.

For AGATAAGTCCC, the binding signal stood at 0.806 z-score.

Take CGAGTGGTCCC: the binding signal is -0.0457 z-score.

As for AAGGTAGCCCC, the binding signal was found to be 0.109 z-score.

As to GAGTGCGCCCC, the binding signal was -0.0852 z-score.

In a further assay the target is RELA (p65) subunit of heterodimer;p50 subunit (Homo sapiens;Homo sapiens, UniProt Q04206;P19838 1-307;7-356). The description is as above. To be noted: dsDNA, one strand shown.
RELA (p65) subunit of heterodimer;p50 subunit, sequence (Q04206 1-307, chain 1 of 2): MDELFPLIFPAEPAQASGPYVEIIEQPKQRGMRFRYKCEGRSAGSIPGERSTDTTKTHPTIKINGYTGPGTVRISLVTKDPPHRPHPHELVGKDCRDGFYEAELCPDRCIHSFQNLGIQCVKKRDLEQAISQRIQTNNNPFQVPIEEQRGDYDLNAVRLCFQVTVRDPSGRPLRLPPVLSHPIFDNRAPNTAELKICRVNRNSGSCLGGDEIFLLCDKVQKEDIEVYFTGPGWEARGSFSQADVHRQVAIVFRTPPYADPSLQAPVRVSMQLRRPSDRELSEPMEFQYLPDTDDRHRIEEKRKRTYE
RELA (p65) subunit of heterodimer;p50 subunit, sequence (P19838 7-356, chain 2 of 2): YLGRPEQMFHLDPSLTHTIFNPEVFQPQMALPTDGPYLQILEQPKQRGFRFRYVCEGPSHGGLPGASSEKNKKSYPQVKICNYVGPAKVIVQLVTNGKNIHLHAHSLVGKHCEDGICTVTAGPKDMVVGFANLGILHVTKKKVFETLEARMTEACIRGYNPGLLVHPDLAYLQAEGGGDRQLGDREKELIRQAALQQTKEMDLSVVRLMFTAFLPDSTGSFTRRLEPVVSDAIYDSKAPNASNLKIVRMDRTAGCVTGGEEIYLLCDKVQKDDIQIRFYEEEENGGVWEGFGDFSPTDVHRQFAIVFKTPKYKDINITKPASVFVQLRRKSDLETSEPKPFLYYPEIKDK
GGAAACCTCCT: the binding signal was -0.425 z-score.

Consider AGATACATCCC, for which the binding signal is -0.557 z-score.

Sequence AGATTACCCCC yielded a binding signal of 1.24 z-score.

Consider CGGATCTTCCT, for which the binding signal is -0.69 z-score.

Regarding CGATGTCTCCT, the binding signal is -0.843 z-score.

Take CGATAGCTCCT: the binding signal is -1.07 z-score.

As to CGATTAATCCC, the binding signal is -0.0553 z-score.

For the sequence AGGATGTTCCC, the binding signal was determined as 0.237 z-score.

For AGGATCACCCT, the binding signal was -0.316 z-score.

GGGAATCTCCT came in with a binding signal of 0.896 z-score.

Regarding CGAGTCTTCCC, the binding signal was -0.0997 z-score.

Consider AGAATGCTCCC, for which the binding signal is -0.467 z-score.

As to GGAGAAGTCCT, the binding signal was -0.525 z-score.

In the case of AAATTGCTCCT, the binding signal is -0.644 z-score.

Turning to AAAGGTCCCCT, the binding signal stood at 0.65 z-score.

As to CGGAATCCCCT, the binding signal came out at 2.3 z-score.

For AAAGTTACCCT, the binding signal is 0.371 z-score.

For CAGAACCTCCT, the binding signal was -0.921 z-score.

Turning to GAGTTGTTCCC, the binding signal was -0.188 z-score.

With AAGAAAGCCCT, the binding signal is -0.68 z-score.

With GAGAGATTCCC, the binding signal was 0.844 z-score.

For the sequence GAATTTGTCCC, the binding signal turned out to be 1.01 z-score.

Turning to CGGAAATTCCC, the binding signal stood at 2.23 z-score.

Turning to GAATATATCCC, the binding signal was -0.275 z-score.

For GAAGTCTTCCC, the binding signal was -0.272 z-score.

On to AGGTTCGCCCT, for which the binding signal is -0.876 z-score.

The sequence GAAAAAACCCC came in with a binding signal of 1.93 z-score.

Consider CGGGTATCCCC, for which the binding signal worked out at 1.84 z-score.

AGAGTGTCCCT registered a binding signal of 0.527 z-score.

GGGTACCTCCC returned a binding signal of 0.436 z-score.

With GAAAACCCCCT, the binding signal stood at 2.46 z-score.

As for CGGGGCATCCT, the binding signal amounted to 0.0241 z-score.

Sequence GAGATTGCCCC had a binding signal of 0.951 z-score.

In the case of CGGAACACCCT, the binding signal is -0.453 z-score.

Sequence AGATAAGTCCC came in with a binding signal of 1.13 z-score.

On to CGAGTGGTCCC, for which the binding signal was -0.513 z-score.

AAGGTAGCCCC: the binding signal was -0.162 z-score.

Consider GAGTGCGCCCC, for which the binding signal was -0.178 z-score.
